35 compounds from PubChem BioAssay (NCI) can be followed below.

Values joined by “and” are separate entries in the source; they are usually repeats but may differ in a detail not shown here. Equal values may be shown once. Compounds without any hit were thinned out: in the full panel of roughly 83,000, 20% have a hit.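 The endpoint reported here, percent growth, reads 100 for growth as untreated, 0 for no net growth and -100 for all cells dead.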 Values without a mark were called inactive. Active and inactive are the calls of the source. Rule for the calls: active = growth percent below 10; inactive = the rest.

The subject of the assay is MDA-MB-468 breast. Briefly: NCI-60 one-dose screen, 48 h (100 = growth as untreated, 0 = no growth, -100 = all killed). Particulars: 10 µM unless noted.
On to `CCCCCCCCCCCCCCCCCC1OC[C@H](COC(=O)O[C@@H](C(=O)O[C@H]2C[C@@]3(O)[C@@H](OC(=O)c4ccccc4)[C@@H]4[C@]5(OC(C)=O)CO[C@@H]5C[C@H](O)[C@@]4(C)C(=O)[C@H](OC(C)=O)C(=C2C)C3(C)C)[C@@H](NC(=O)c2ccccc2)c2ccccc2)O1` (stereo not given in full), for which the growth was 0.893% (active).

`Clc1cccc(Cl)c1Cl`: the growth was 107%. `CCOC(=O)c1ccccc1C(=O)OCC`: the growth was 81%.

With `C/C1=C/C(=O)O[C@@H]2C[C@@H](CC[C@H](C)/C=C\C=C\CC1)O[C@@](O)([C@@H]1CSC(=O)N1CO)C2`, the growth was 10.3%.

`CC[n+]1c(-c2ccccc2)c2cc(N)ccc2c2ccc(N)cc21`: the growth is -62.8% (active). Turning to `C=CC[n+]1ccc(-c2cc[n+](CC=C)cc2)cc1`, the growth was 66.6%. The value for `O=C(O)C1[O][Sb][O]C1C(=O)O` (stereo not given) was 95.7%.

For `CCOP(=O)(OCC)C(O)c1ccccc1Cl` (stereo not given), the growth was 103%.

Take `CCOC(=O)c1cncn1C(C)c1ccccc1` (stereo not given): the growth is 97.6%.

As to `Cc1cc(N(CCCl)CCCl)ccc1C=Nc1ccc(-c2csc(Cc3ccccc3)n2)cc1`, the growth is 39.3%. `O=C1C=C(N2CC2)c2ccccc2C1=O`: the growth was 24.6%. In the case of `COc1cc(/C=C\c2cc(OC)c(OC)c(OC)c2)cc(N/C=C\C(=O)c2cc(OC)c(OC)c(OC)c2)c1OC`, the growth is -10.6% (active). The value for `COC(=O)[C@H](Cc1ccccc1)NC(=O)c1csc([C@@H](C[C@H](C(C)C)N(C)C(=O)[C@@H](NC(=O)[C@H]2CCCCN2C)C2CC2)OC(C)=O)n1` was -3.15% (active). In the case of `CCCC[C@H](NC(=O)[C@H]1CCCCN1C)C(=O)N(C)[C@H](C[C@@H](OC(C)=O)c1nc(C(=O)N[C@@H](Cc2ccccc2)C[C@H](C)C(=O)OCC)cs1)C(C)C`, the growth was 31.2%. In the case of `COCC1OC2OC3C(COC)OC(OC4C(COC)OC(OC5C(COC)OC(OC6C(COC)OC(OC7C(COC)OC(OC8C(COC)OC(OC1C(O)C2O)C(O)C8O)C(O)C7O)C(O)C6O)C(O)C5O)C(O)C4O)C(O)C3O` (stereo not given) (tested in a mixture with another compound), the growth was 105%.

`C[C@]12CC[C@@H](OC(=O)N(CCCl)N=O)C[C@@H]1CC[C@@H]1[C@@H]2CC[C@]2(C)C(=O)CC[C@@H]12`: the growth is -31.4% (active). The value for `CCOC(=O)[C@@H](C)C[C@H](Cc1ccccc1)NC(=O)c1csc([C@@H](C[C@H](C(C)C)N(C)C(=O)[C@@H](NC(=O)[C@H]2CCCCN2C)C(C)(C)CC)OC(C)=O)n1` was 19.5%; that for `C=NCC#N` was 105% and 108%; that for `CCC1CCC(=O)O1` (stereo not given) was 99.3% and 109%. The value for `c1cnc2[nH]cc(-c3csc(-c4cn(CCCCN5CCCCC5)c5ccccc45)n3)c2c1` was 98.6%; that for `C=COC(=O)CCN1CC1` was 108%; that for `O=C(N/N=C/c1ccc(N(CCCl)CCCl)cc1)c1cccc2ccccc12` was 56.2%. For the compound `CCCCCCCCCCCCCCCC[N+](C)(C)Cc1ccccc1`, the growth is -27.3% (active) and -40.6% (active). As to `C=CC1=C[C@@H]2[C@@H]3O[C@]4(CC[C@H](O4)[C@@H](C)C[C@@H](O)C3=O)C[C@H](O)C3=NCC[C@@]32CC1`, the growth was -56% (active). On to `Cc1ccccc1NC(=NCCCN1CC1)Nc1ccccc1C`, for which the growth is 54.7%. Consider `CO[C@@H](c1ccccc1Cl)[C@H](C)OC(N)=O`, for which the growth was 91.6%. The value for `c1ccc(COc2ccc3[nH]cc(CCN(Cc4ccccc4)Cc4ccccc4)c3c2)cc1` was 87.9%. `CCOP(=O)(Cc1ccc(C#N)cc1)OCC`: the growth was 108%.

As to `CCCCOC(N)=O`, the growth was 101%. On to `CCN1C(=O)CC(=O)N(CC)C1=S`, for which the growth was 93.1%. In the case of `COc1ccc(/C=C\c2cc(OC)c(OC)c(OC)c2)c(NS(=O)(=O)c2ccc(Cl)cc2)c1O` it was 9.56% (active); in that of `O=C(O)C(O)c1ccc(Cl)cc1` (stereo not given), 84.9% and 112%; in that of `N#[N+]c1nc2nc(N)[nH]c(=O)c2[nH]1`, 100%. With `CC(=O)OC[C@]1(C)C=C2C(=O)[C@](C)(O)C3(CC3)C(C)=C2[C@H]1O`, the growth was -71.7% (active). In the case of `ClCCN(CCCl)c1ccc(/C=N/Nc2ncnc3nc[nH]c23)cc1` it was 49.8%.
